Holding throughout (settings): primary human HUVEC with PBMC; actives raise or lower the signal
Read-out in assay [1]: Monocyte Chemoattractant Protein-1 (MCP1), CCL2 (gene 6347)
The experiment in a line: BSK_LPS_MCP1: BioMAP Diversity Plus: LPS Assay for Monocyte Chemoattractant Protein-1 (MCP1) Biomarker Activity (AID 2283081).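 For AC50: secreted MCP-1 protein quantified by ELISA in culture supernatant.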 The method, boiled down:
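Human endothelial–PBMC co-cultures were dosed with chemical, then LPS-driven MCP-1 levels were quantified by ELISA at 24 h. Activity in either direction was fitted versus DMSO negative control.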

Assay [2] can be described thus: BSK_LPS_PGE2: BioMAP Diversity Plus: LPS Assay for Prostaglandin E2 (PGE2) Biomarker Activity (AID 2283082).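 For AC50: secreted prostaglandin E2 measured by ELISA in LPS-stimulated co-culture.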 The method, boiled down:
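PGE2 release measured by ELISA in an LPS-activated co-culture of human umbilical vein endothelial cells and peripheral blood mononuclear cells, read at 24 h post-dosing. DMSO served as baseline for bidirectional curve fitting.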

Read-out in assay [3]: Macrophage colony-stimulating factor (MCSF), CSF1 (gene 1435)
The experiment in a line: BSK_LPS_MCSF: BioMAP Diversity Plus: LPS Assay for Macrophage colony-stimulating factor (MCSF) Biomarker Activity (AID 2283083). The method, boiled down: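 ELISA readout of M-CSF after 24 h compound exposure in a human endothelial/PBMC co-culture. Activity, in either direction, is fitted relative to DMSO vehicle.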

Read-out in assay [4]: Tissue Factor, F3 (gene 2152)
The assay can be described thus: BSK_LPS_TissueFactor: BioMAP Diversity Plus: LPS Assay for Tissue Factor Biomarker Activity (AID 2283084). The gist of the method: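 ELISA signal for cell-surface Tissue Factor (CD142) was read 24 h after compound dosing of an LPS-stimulated human endothelial–PBMC primary co-culture. Gain or loss of signal was scored relative to DMSO.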

Read-out in assay [5]: Tumor necrosis factor (Homo sapiens) (UniProt P01375)
The assay can be described thus: BSK_LPS_TNFa: BioMAP Diversity Plus: LPS Assay for Tumour Necrosis Factor alpha (TNFa) Biomarker Activity (AID 2283085).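 For AC50: TNFa protein level quantified by ELISA in the co-culture.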 The gist of the method:
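TNFa was quantified by ELISA in LPS-activated co-cultures of human endothelial cells and PBMC, 24 h post-dosing. Both increases and decreases versus DMSO were fitted.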

Read-out in assay [6]: Vascular cell adhesion molecule 1 (VCAM1), VCAM1 (gene 7412)
The experiment in a line: BSK_LPS_VCAM1: BioMAP Diversity Plus: LPS Assay for Vascular cell adhesion molecule 1 (VCAM1) Biomarker Activity (AID 2283086). The gist of the method: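 VCAM-1 quantified by ELISA in an LPS-activated co-culture of human endothelial cells and peripheral blood mononuclear cells, read 24 h post-treatment. Fitted in both directions versus DMSO; parallel SRB staining flags overt cytotoxicity.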

Read-out in the next assay: CD38, CD38 (gene 952)
The experiment in a line: BSK_SAg_CD38: BioMAP Diversity Plus: SAg Assay for CD38 Biomarker Activity (AID 2283087). The method, boiled down: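 CD38 quantified by ELISA (fluorescence) in a superantigen-activated endothelial cell–PBMC co-culture at 24 h post-dose. Activity fitted in both directions relative to DMSO; parallel SRB and Alamar Blue cytotoxicity read-outs.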

Read-out in another assay: CD40, CD40 (gene 958)
The assay can be described thus: BSK_SAg_CD40: BioMAP Diversity Plus: SAg Assay for CD40 Biomarker Activity (AID 2283088). The method, boiled down: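 Compounds were dosed onto a human primary endothelial–PBMC co-culture, and after 24 h CD40 was quantified by ELISA using a fluorescence signal. Activity in either direction was fitted relative to DMSO.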

Read-out in another assay: CD69, CD69 (gene 969)
The assay can be described thus: BSK_SAg_CD69: BioMAP Diversity Plus: SAg Assay for CD69 Biomarker Activity (AID 2283089).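 For AC50: cell surface CD69 protein quantified by ELISA with fluorescence detection.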 The gist of the method: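 Endothelial/PBMC co-culture; chemical added; 24 h incubation; CD69 ELISA with fluorescence detection; bidirectional fit vs DMSO.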

Read-out in assay [7]: Interleukin-1 alpha (IL1a), IL1A (gene 3552)
The assay can be described thus: BSK_LPS_IL1a: BioMAP Diversity Plus: LPS Assay for Interleukin-1 alpha (IL1a) Biomarker Activity (AID 2283080). The method, boiled down: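 ELISA read-out of IL-1 alpha from a human primary vascular co-culture (endothelium plus PBMC) under LPS, sampled 24 hours post-dosing. Activity was fitted in both directions relative to DMSO controls.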

“And” between values parts separate entries of the source, which are not always exact repeats. Identical values can stand only once. The source holds several records for some structures; these can differ, active in one and inactive in another. The source made the active and inactive calls. Rule for the calls: active = hit-call score of the fitted dose curve at least 0.9, where 1 is the maximum; inactive = score below 0.9.

Tumor necrosis factor (Homo sapiens), sequence (P01375 whole entry, looked up): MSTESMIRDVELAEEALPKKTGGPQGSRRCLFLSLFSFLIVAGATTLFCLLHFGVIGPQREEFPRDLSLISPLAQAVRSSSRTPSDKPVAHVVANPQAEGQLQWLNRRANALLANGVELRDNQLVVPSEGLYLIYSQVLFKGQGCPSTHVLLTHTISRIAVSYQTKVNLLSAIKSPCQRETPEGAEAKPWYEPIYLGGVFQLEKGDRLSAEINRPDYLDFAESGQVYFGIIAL

As for `CCCN(CCC)c1c([N+](=O)[O-])cc(S(N)(=O)=O)cc1[N+](=O)[O-]`, the half-maximal activity concentration (AC50) – broadly, the midpoint of the concentration-response curve, whichever way the signal moves – in [1] is 37.8 µM (active) and 35.1 µM (active) and 33 µM (active); in [2], 34.7 µM (active); in [3], 32.3 µM (active) [middle of 4 runs]; in assay [4], 34.3 µM (active) and 38.1 µM (active) and 32.8 µM (active); in [5], 33.6 µM (active) and 32.2 µM (active); in [6], 34.6 µM (active) [middle of 4 runs]. In addition, the AC50 with CD38, CD38 (gene 952) is 38.7 µM (active) [middle of 4 runs]; with CD40, CD40 (gene 958) it was 35.8 µM (active) [middle of 4 runs]; with CD69, CD69 (gene 969), 32.6 µM (active) [middle of 4 runs]. Also, the result in assay [1], in assay [2], in assay [4] and in assay [5] was inactive.
Regarding `CON(C)C(=O)Nc1ccc(Cl)c(Cl)c1`, the outcome in assay [7] is “inactive”; in assay [1], “inactive”; in [4] it was “inactive”; in assay [5] it was “inactive”; in [6], “inactive”; with CD38, CD38 (gene 952), “inactive”. In addition, the outcome with CD40, CD40 (gene 958) is “inactive”; in the assay with CD69, CD69 (gene 969), “inactive”. Besides, the AC50 in assay [2] is 6.39 µM (active); in assay [3], 7.53 µM (active).
On to `N#Cc1nn(-c2c(Cl)cc(C(F)(F)F)cc2Cl)c(N)c1S(=O)C(F)(F)F` (centres undefined), for which the AC50 in [1] was 32.4 µM (active); in [3], 20 µM (active); in assay [5] it was 5.27 µM (active); in assay [6], 31.2 µM (active); in the assay with CD38, CD38 (gene 952), 29.7 µM (active); with CD40, CD40 (gene 958), 28.1 µM (active). Also, the AC50 with CD69, CD69 (gene 969) was 25.6 µM (active). For the same compound, the result in assay [2] and in [4] was inactive.
As to `CC(Oc1ccc(Cl)cc1Cl)C(=O)O` (centres undefined), the result in assay [7], in [1], in [2], in assay [3], in assay [4] and in [5] was inactive. Also, the outcome in assay [6] is “inactive”; with CD38, CD38 (gene 952), “inactive”; with CD40, CD40 (gene 958) it was “inactive”; with CD69, CD69 (gene 969), “inactive”.
On to `CNC(=S)S`, for which the AC50 in [1] is 20 µM (active); in assay [2] it was 8.25 µM (active); in assay [3], 9.92 µM (active); in [5], 7.49 µM (active); in assay [6] it was 12.4 µM (active); in the assay with CD38, CD38 (gene 952) it was 13.7 µM (active). For the same compound, the outcome in assay [4] is “inactive”; in the assay with CD40, CD40 (gene 958), “inactive”; with CD69, CD69 (gene 969) it was “inactive”.
For `COC(=O)N(OC)c1ccccc1COc1ccn(-c2ccc(Cl)cc2)n1`, the result in [7] and in assay [4] was inactive. Also, the AC50 is 9.04 µM (active) in assay [1]; 0.215 µM (active) in [2]; 14.1 µM (active) in assay [3]; 9.8 µM (active) in [5]; 13 µM (active) in assay [6]; 5.43 µM (active) with CD38, CD38 (gene 952). The AC50 in the assay with CD40, CD40 (gene 958) is 15 µM (active); with CD69, CD69 (gene 969) it was 3.97 µM (active).
As to `CCON=C(CC)C1=C(O)CC(c2c(C)cc(C)cc2C)CC1=O` (centres undefined), the outcome is “inactive” in [1]; “inactive” in assay [3]; “inactive” in assay [4]; “inactive” in assay [5]; “inactive” in assay [6]; “inactive” with CD38, CD38 (gene 952). The outcome was “inactive” with CD40, CD40 (gene 958) and “inactive” with CD69, CD69 (gene 969). Also, the AC50 in [2] is 20 µM (active).
In the case of `COC(=O)C(C)Oc1ccc(Oc2ccc(Cl)cc2Cl)cc1` (centres undefined), the result in assay [7], in assay [1], in assay [3], in assay [4], in [5] and in assay [6] was inactive. Further, the outcome is “inactive” with CD38, CD38 (gene 952); “inactive” with CD40, CD40 (gene 958); “inactive” with CD69, CD69 (gene 969). Also, the AC50 is 28.9 µM (active) in assay [1]; 11.4 µM (active) and 12 µM (active) and 23.5 µM (active) in assay [2]; 10.9 µM (active) in the assay with CD38, CD38 (gene 952); 13.6 µM (active) in the assay with CD40, CD40 (gene 958).
Consider `CNC(=O)ON=CC(C)(C)SC`, for which the outcome in [7], in assay [1], in [3], in assay [4], in assay [5] and in assay [6] was inactive. For the same compound, the outcome with CD38, CD38 (gene 952) is “inactive”; in the assay with CD40, CD40 (gene 958), “inactive”; with CD69, CD69 (gene 969), “inactive”. Besides, in [2], the AC50 is 2.13 µM (active).
Turning to `Cc1c(F)c(F)c(COC(=O)C2C(/C=C(\Cl)C(F)(F)F)C2(C)C)c(F)c1F` (centres undefined), the AC50 in [7] is 300 nM (active); in assay [3], 12.7 µM (active); in assay [6] it was 12 µM (active); with CD38, CD38 (gene 952), 9.52 µM (active); with CD40, CD40 (gene 958), 32.5 µM (active); with CD69, CD69 (gene 969), 5.53 µM (active). The result in assay [1], in assay [2], in assay [4] and in [5] was inactive.
Consider `Cc1ccc(-c2c(Cl)nc(C#N)n2S(=O)(=O)N(C)C)cc1`, for which the AC50 in [1] is 29.6 µM (active); in assay [2], 30 µM (active); in [3], 31.5 µM (active); in assay [6], 34 µM (active); with CD38, CD38 (gene 952) it was 22.5 µM (active); with CD40, CD40 (gene 958), 20 µM (active). The AC50 in the assay with CD69, CD69 (gene 969) was 13.9 µM (active). Besides, the outcome in assay [4] and in assay [5] was inactive.
On to `C=CCC1=C(C)C(OC(=O)C2C(C=C(C)C)C2(C)C)CC1=O` (centres undefined), for which the AC50 in assay [7] is 34.3 µM (active) [middle of 4 runs]; in assay [1], 35.7 µM (active) [middle of 4 runs]; in assay [2], 33.7 µM (active) and 5.54 µM (active); in assay [3] it was 24.4 µM (active) [middle of 4 runs]; in assay [4], 33.8 µM (active) and 31.9 µM (active); in assay [5], 34.3 µM (active) [middle of 4 runs]. The AC50 is 31 µM (active) [middle of 4 runs] in assay [6]; 30.5 µM (active) and 34.3 µM (active) and 31.6 µM (active) with CD38, CD38 (gene 952); 31.7 µM (active) [middle of 4 runs] in the assay with CD40, CD40 (gene 958); 30.1 µM (active) [middle of 4 runs] in the assay with CD69, CD69 (gene 969). Also, the outcome in assay [2] and in [4] was inactive.

The values above are taken from PubChem BioAssay (EPA / NIEHS).
